Source: PubChem BioAssay AID686978 (National Center for Advancing Translational Sciences (NCATS), 2013)
Screen size: about 420,000 compounds; about 64,000 (15%) were called active. Not shown: some 27% with an inconclusive outcome. Calls follow the shape of the dose curve; as a rule, active = well fitted inhibition curve with a large enough effect; inconclusive = small, poorly fitted or top-dose-only effect; inactive = flat fitted curve, though single readings scatter. Only a sample is shown.

Assay: qHTS for Inhibitors of human tyrosyl-DNA phosphodiesterase 1 (TDP1): qHTS in cells in absence of CPT; also: nearly all actives have a fitted effect of over 55% in size
Details: DT40 Tdp1-/- hTDP1 cells, no CPT, ATP luminescence, 48 h; activity change, negative = growth inhibition: at 46.2 µM (top of the series)
In short: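 Seeded 400 DT40-hTDP1 cells/well (vehicle DMSO, no 20 nM CPT); pinned compounds; ≥48 hr at 37 °C; CellTiter-Glo luminescence as viability measure.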
% is scaled to controls: 0 for no effect and ±100 for the full control effect; potency is read from the fitted curve at half-maximal effect.

SMILES	activity change, negative = growth inhibition	Potency
COc1ccccc1CNc1nc(Nc2ccccc2Cl)c2sccc2n1		7.31 µM (active)
COc1ccc(NC(=O)/C(N=Nc2cccc(S(=O)(=O)Nc3ccc(SC(F)F)cc3)c2)=C(\C)O)cc1	-19.8% (inactive)	
CCc1c(C)n([O-])c2c([n+]1=O)CCCCC2	4.34% (inactive)	
COc1cccc(NC(=O)CN(C)C(=O)CSCc2nc3scc(-c4cccs4)c3c(=O)[nH]2)c1	1.04% (inactive)	
CCCCC(=O)N(C)c1c(CC)nc2c(OCc3ccc(Cl)cc3Cl)cccn12		9.2 µM (active)
Cc1cc(C)c2nc(NC(=O)C3CCCO3)sc2c1 (stereo not drawn)	-22.2% (inactive)	
COCC(C)N=CC1=C(O)CC(C)(C)CC1=O (stereo not drawn)	-10.1% (inactive)	
O=C(Cc1ccccn1)c1ccc(O)cc1O	-10.7% (inactive)	
CCOC(=O)c1c(NC(=O)CSc2nnc(CNc3ccc(C)cc3C)o2)sc(C)c1C	-14.1% (inactive)	
O=C(CN1CCN(Cc2ccc(F)cc2Cl)C1=O)NCc1cccs1	-14.6% (inactive)	
CCOC(=O)c1c(Cc2ccc(Cl)cc2)c[nH]c1C	-25.9% (inactive)	
Cc1ccc(C2c3[nH]c4ccccc4c3CCN2C(=O)c2cccc(C)c2)cc1 (stereo not drawn)		18.4 µM (active)
O=C1CC(Sc2ncn[nH]2)C(=O)N1c1ccccc1 (stereo not drawn)		11.6 µM (active)
COc1ccc(NC(=O)Cn2c(=O)n(Cc3ccc(C(=O)NCc4ccccc4Cl)cc3)c(=O)c3ccccc32)cc1	-26.8% (inactive)	
COc1ccc(OC(C)C(=O)Nc2cccnc2)cc1 (stereo not drawn)	4.05% (inactive)	
COC(=O)c1ccc(CSc2ccc(S(=O)(=O)N3CCCCC3)cn2)cc1	-4.95% (inactive)	
N#CCCN(C(=O)COC(=O)c1ccc(S(=O)(=O)N2CCCCCC2)cc1)c1ccccc1	-20.9% (inactive)	
COc1ccc(C)c(Cn2c(-c3nonc3N)nc3ccccc32)c1		2.31 µM (active)
CCNC(=O)c1cccc(NC(=O)C2CC(=O)N(CCc3ccccc3)C2)c1 (stereo not drawn)	7.49% (inactive)	
CCOC(=O)C1CCN(C(=O)COc2cc(C)c(Br)c(C)c2)CC1	-22.3% (inactive)	
O=C(N[C@H]1C/C=C\C(c2cccc(F)c2)N(Cc2ccccc2)C(=O)C1)OCC1c2ccccc2-c2ccccc21 (stereo partly drawn)		20.6 µM (active)
O=C(CSc1ccc(-c2ccco2)nn1)NCc1ccc2c(c1)OCO2	-1.47% (inactive)	
CCN(CC)C(=O)COc1coc(CN2CCN(Cc3ccccc3)CC2)cc1=O	-2.5% (inactive)	
COc1cccc(CNCCc2c[nH]c3ccccc23)c1OCc1ccccc1F		20.6 µM (active)
CC[C@]12c3[nH]c4cc(CCC(=O)N(C)C)ccc4c3CCN1C(=O)[C@@H](CC(=O)NCCCn1ccnc1)C[C@@H]2C(=O)N1CCN(C(=O)C2CC2)CC1	0.652% (inactive)	
COc1ccc(Cl)cc1NC(=O)c1oc(C)nc1C	-4.86% (inactive)	

SMILES	activity change, negative = growth inhibition	Potency
COc1cccc(C2CC(c3ccccc3)=NN2S(=O)(=O)c2ccccc2)c1OC (stereo not drawn)		25.9 µM (active)
CCOC(=O)c1cc(OC(=O)c2ccccc2Cl)n(-c2ccccc2)n1	6.19% (inactive)	
CC1CCN(C(=O)Cn2c(=O)n(-c3ccc(Cl)cc3)c(=O)c3c4c(sc32)CCC4)CC1	-14.1% (inactive)	
CCn1c(SCc2ccc(C)cc2)nnc1-c1nn(-c2ccccc2)ccc1=O	-27.9% (inactive)	
Cc1ccc(SCCC(=O)OCC(=O)Nc2ncc(Cl)cc2Cl)cc1	-16.3% (inactive)	
C/C(N)=C(/C#N)C(=O)COC(=O)C1=NN(c2ccccc2)C(=O)CC1	4.78% (inactive)	
O=C(Cn1nnc(-c2ccc(CN3CCOCC3)cc2)n1)NC1CCCCC1	-2.3% (inactive)	
CC1(C)O[C@H]2CC(=O)OCC23[C@H]2CC[C@@]4(C)[C@H](c5ccoc5)OC(=O)[C@H]5O[C@]54[C@]2(C)C(=O)C[C@@H]13 (stereo partly drawn)	-0.653% (inactive)	
Cc1cc(NC(=O)CSc2nc3ccccc3n2CC(C)C)no1	-4.04% (inactive)	
COC(=O)c1cn(-c2ccccc2)nc1-c1cccnc1	0.365% (inactive)	
Fc1ccc(-c2ccc(NCCN3CCOCC3)nn2)cc1	0.015% (inactive)	
COC(=O)Cc1nc2c(N)nc(N)nc2[nH]c1=O	-24.5% (inactive)	
CCn1nc(C(=O)NNS(=O)(=O)c2cc(/C=C/C(=O)O)cc(OC)c2OC)c2ccccc2c1=O	6.78% (inactive)	
COc1ccc(-c2nn3c(=O)cc(CN4CCN(C(=O)c5ccc(OC)c(OC)c5)CC4)nc3s2)cc1	-28.5% (inactive)	
COc1ccc(-c2c(C)nn3c(N4CCC(C(=O)N5CCCCC5)CC4)cc(C)nc23)cc1OC	-17.1% (inactive)	
CC1CCN(S(=O)(=O)c2nnc(NC(=O)COc3ccccc3F)s2)CC1	-5.02% (inactive)	
CC(=O)N1CCc2cc(Br)cc(S(=O)(=O)CCC(=O)Nc3c(C)n(C)n(-c4ccccc4)c3=O)c21	-7.36% (inactive)	
O=C(Nc1ccccn1)C1CCN(S(=O)(=O)c2ccc3c(c2)OCCO3)CC1	-16.8% (inactive)	
CCNC(=O)N(CC)C[C@H]1N[C@@](CC)(C(=O)OC)[C@H]2C(=O)N(Cc3ccccc3)C(=O)[C@@H]12	30.1% (inactive)	
CCCS(=O)(=O)N1CCCC(C(=O)N2CCN(c3ccccc3)CC2)C1 (stereo not drawn)	-5.33% (inactive)	
CC(C)c1cc(NCc2ccccn2)n2c(nc3ccccc32)c1C#N		11.6 µM (active)
c1ccc(CCc2ccccn2)cc1	-2.35% (inactive)	
COC(=O)c1ccccc1NC(=O)CSc1nnnn1C	1.28% (inactive)	
Oc1cccc2ccc(/C=C/c3ccc(Br)s3)nc12		0.082 µM (active)
COc1ccc(CNC(=O)CN(Cc2ccccc2Cl)C(=O)c2csnn2)cc1	-19.7% (inactive)	
C=CCOc1ccccc1NC(=O)CN1C(=O)CNC1=O	-7.28% (inactive)	

SMILES	activity change, negative = growth inhibition	Potency
Cc1cccc(-n2ncc3c(=O)[nH]c(SCC(=O)Nc4cc(C)on4)nc32)c1	-21.6% (inactive)	
CCC(C)N1C(=O)S/C(=C/c2ccc(Sc3nc4ccccc4[nH]3)o2)C1=O (stereo not drawn)		11.2 µM (active)
COc1ccc(CCNCC(O)Cn2ccc3ccccc32)cc1OC (stereo not drawn)	-22% (inactive)	
CCN(CC(=O)NCc1ccco1)S(=O)(=O)c1ccc(F)cc1	-12.4% (inactive)	
S=c1[nH]nc(/C=C/c2ccccc2)o1	-6.07% (inactive)	
O=C(Nc1cccc(Br)c1)C1CC(=O)N(C2CCCC2)C1 (stereo not drawn)	-7.2% (inactive)	
CC1=C(C(=O)OCc2ccccc2)C(c2ccc(C(F)(F)F)cc2)NC(=O)N1CCCCCC(=O)O (stereo not drawn)	-0.318% (inactive)	
Cc1ccc(C(=O)NC(=S)Nc2ccc(N3CCOCC3)cc2)cc1		29.1 µM (active)
CCCOc1cc(C)c(S(=O)(=O)n2nnc3ccccc32)cc1C	-14.5% (inactive)	
COC1[C@H](OC(N)=O)C(O)[C@H](Oc2ccc3c(O)c(NC(=O)c4ccc(O)c(CC=C(C)C)c4)c(=O)oc3c2C)OC1(C)C (stereo partly drawn)	-6.85% (inactive)	
CC(OC(=O)CN1C(=O)COc2ccccc21)C(=O)NCc1ccc(F)cc1 (stereo not drawn)	-11.9% (inactive)	
CSc1ncccc1C(=O)Nc1cccc(S(=O)(=O)N2CCOCC2)c1	-7.85% (inactive)	
CCn1c(SCC(=O)NCC2CCCO2)nc2ccccc21 (stereo not drawn)	1.62% (inactive)	
CCc1ccnc(NC(=O)Nc2ccc(OCc3ccccc3)cc2)c1	-9.03% (inactive)	
COC(=O)c1ccc(NC(=O)c2cccc3c2C(=O)N(C2CCCCC2)C3)cc1	-3.73% (inactive)	
COC(=O)c1ccc(Sc2ccc(F)cc2)c(N)c1	-25% (inactive)	
COc1ccc(C(=O)NCc2nnc(SCCOc3ccccc3)n2C)cc1		29.1 µM (active)
Cc1nc2cccnc2nc1C	10.1% (inactive)	
Cc1cccc(OCCC(=O)OCc2csc(CC(=O)Nc3ccccc3C)n2)c1	0.189% (inactive)	
Cn1c(SCC(=O)NC2CCCCC2)nnc1-c1cc2ccccc2o1	-21.8% (inactive)	
N=C(N)SCc1cccc2ccccc12		20.6 µM (active)
COc1ccc(Cl)cc1NC(=O)CSc1nc(=O)[nH]c2c1CCCC2	-57.5% (inactive)	
CCc1cccc(C)c1NC(=O)CSc1nnc(-c2ccco2)n1N	-2.14% (inactive)	
CCc1nnc(NC(=O)CSc2nnc(Cc3ccccc3)n2-c2ccc(OC)cc2)s1	-0.0344% (inactive)	
CCSc1ncc(Cl)c(C(=O)Nc2c(C(=O)c3ccccc3)oc3ccccc23)n1	23% (inactive)	
CN1CCN(C(=O)CCc2nc(-c3ccc(Cl)cc3)no2)CC1	-11.7% (inactive)	

SMILES	activity change, negative = growth inhibition	Potency
CCOC(=O)CN1C(C(=O)c2ccccc2)=C(OC(=O)C(C)(C)C)c2ccccc2S1(=O)=O		14.6 µM (active)
COc1cc(SC#N)ccc1N=Cc1c(C)[nH]n(-c2ccc(C)cc2)c1=O		3.66 µM (active)
CC1OC2C(OC1C)N(S(C)(=O)=O)CCN2S(C)(=O)=O (stereo not drawn)	-1.96% (inactive)	
CN(Cc1nc(-c2cnccn2)no1)Cc1n[nH]c2c1CCCCC2	0.716% (inactive)	
Cc1cc(OCC(=O)NC2CCN(C)CC2)ccc1[N+](=O)[O-]	-1.1% (inactive)	
CC(=O)Nc1cccc(-c2cnc3ccccc3n2)c1	-14.1% (inactive)	
COc1cc2c(C(=O)N(C)c3cc(Cl)ccc3OC)cn(C)c(=O)c2cc1OC	-28.8% (inactive)	
CC1(C(=O)NCc2ccccc2)CN(S(C)(=O)=O)CC(=O)N1CC(F)(F)F (stereo not drawn)	-11.4% (inactive)	
CCn1c(CSc2nncn2-c2ccc(OC)cc2)nc2cc(S(=O)(=O)N(C)C)ccc21	-12.7% (inactive)	
O[C@H]1C[C@H](c2ccc(Cl)cc2)N(Cc2cccs2)C[C@@H]1n1cc(C2CC2)nn1		14.6 µM (active)
O=C(NCCC1=CCCCC1)c1ccc2c(c1)N(Cc1ccccc1F)C(=O)c1ccccc1S2(=O)=O		16.4 µM (active)
CCOc1ccccc1NC(=O)C1CCCN(S(=O)(=O)c2cn(C)cn2)C1 (stereo not drawn)	-6.57% (inactive)	
Cc1c(CNC2CCCCC2)c(C(=O)O)c(C)n1Cc1cccc(Cl)c1	-25.1% (inactive)	
CCn1c(SCC(=O)Nc2ccc3c(c2)OCCO3)nnc1C(C)C	-12.3% (inactive)	
CCOC(=O)CSc1nccc(N(C)C)c1C#N	1.31% (inactive)	
CCc1ccc(CNC(=O)C2CCN(c3nnc(C)c4c(C)n(-c5ccc(C)cc5)nc34)CC2)cc1		5.17 µM (active)
Cc1c(C)n2c(SCC(=O)NC3CCCC3)nnc2[nH]c1=O	-3.76% (inactive)	
CN(CC(=O)Nc1cccc(F)c1)C(=O)CC1CCCC1	-0.65% (inactive)	
O=C(NCc1ccc(F)cc1F)[C@@H]1CCCN1C(=O)[C@@H]1CCCN1C(=O)c1cccc(Cl)c1	-41.3% (inactive)	
COC(=O)c1ccc2c(=O)n(CCN3CCOCC3)c(SCC(=O)Nc3cccc(OC)c3)nc2c1	0.614% (inactive)	
Cc1ccnc(N2CCCC(C(=O)NC3CC3)C2)n1 (stereo not drawn)	9.1% (inactive)	
COCCNC(=O)c1onc(CSc2cccc(C)c2)c1C(=O)O	-8.38% (inactive)	
COc1ccc(-c2csc(Cc3nc(O)cs3)n2)cc1		14.6 µM (active)
COc1ccc(OC)c(-n2c(=S)[nH]c3cc(C(=O)N4CCCCC4)ccc3c2=O)c1	-27.4% (inactive)	
CC1(C)CC(=O)C=C(Nc2ccccc2)C1	0.545% (inactive)	
